This is an account of results in PubChem BioAssay (Tox21).

Test [1] is described as follows: qHTS assay to identify small molecule agonists of the peroxisome proliferator-activated receptor delta (PPARd) signaling pathway - cell viability counter screen (AID 743211). Also: nearly all actives have a fitted effect of over 55% in size. Also: potency is read from the fitted curve at half-maximal effect. In outline:
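Luminescent ATP viability assay (CellTiter-Glo, 30 min RT) in UAS-bla HEK293H cells carrying the PPAR delta reporter construct, 3000 cells/well, after a 17 h compound treatment at 37 C.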
Background: Quantitative high-throughput screening tests each substance at several concentrations.

Test [2] is described as follows: qHTS assay to identify small molecule antagonists of the peroxisome proliferator-activated receptor delta (PPARd) signaling pathway - cell viability counter screen (AID 743213). Also: nearly all actives have a fitted effect of over 50% in size. Also: potency is read from the fitted curve at half-maximal effect. Put shortly: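 Viability counter-screen, qHTS format: PPARd-bla HEK293H, L165041 300 nM final, 17 h compound exposure at 37 C, CellTiter-Glo luminescence after 30 min RT.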
Test [3] is described as follows: qHTS assay to identify small molecule agonists of the farnesoid-X-receptor (FXR) signaling pathway - cell viability counter screen (AID 743218). Also: nearly all actives have a fitted effect of over 45% in size. Also: potency is read from the fitted curve at half-maximal effect. Put shortly: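 FXR-UAS-bla HEK 293T cells, plated 5 h at 37 C, were exposed to compounds for 16 h at 37 C. CellTiter-Glo was then added to the same wells as the bla readout; luminescence read after 30 min at room temperature.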

Test [4] addresses Bile acid receptor (Homo sapiens) (UniProt Q96RI1). Briefly: qHTS assay to identify small molecule antagonists of the farnesoid-X-receptor (FXR) signaling pathway (AID 743217; active = well fitted inhibition curve with a large enough effect in the signal ratio in the repeat runs, not every such curve was filed as active; the % refers to the signal ratio). Put shortly: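 FXR-UAS-bla HEK 293T cells pre-incubated 5 h at 37 °C, then exposed to compounds with chenodeoxycholic acid (50 uM final) for 16 h at 37 °C. Beta-lactamase reporter read by LiveBLAzer B/G FRET substrate fluorescence after 2 h at room temperature.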

The target is the same in test [5]. The experiment in a line: qHTS assay to identify small molecule agonists of the farnesoid-X-receptor (FXR) signaling pathway (AID 743220; active = well fitted activation curve with a large enough effect in the signal ratio in the repeat runs, not every such curve was filed as active; the % refers to the signal ratio). Put shortly:
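Beta-lactamase reporter under UAS control in GeneBLAzer FXR HEK 293T cells (5000/well) measured with LiveBLAzer FRET substrate after 2 h at room temperature. Compound exposure lasted 16 h at 37C.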

A short description of test [6]: qHTS assay to identify small molecule antagonists of the farnesoid-X-receptor (FXR) signaling pathway - cell viability counter screen (AID 743221; active = well fitted cell-killing curve with a large enough effect in the repeat runs, not every such curve was filed as active; also: nearly all actives have a fitted effect of over 50% in size; also: potency is read from the fitted curve at half-maximal effect). In outline:
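In GeneBLAzer FXR-UAS-bla HEK 293T cells stimulated with 50 uM chenodeoxycholic acid (final), compounds acted for 16 h at 37 C. Viability was assessed afterwards by CellTiter-Glo luminescence.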

The target in test [7] is Vitamin D3 receptor (Homo sapiens) (UniProt P11473). The experiment in a line: qHTS assay to identify small molecule agonists of the vitamin D receptor (VDR) signaling pathway (AID 743222; calls by dose curve). Put shortly:
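VDR-bla cells were plated 4 h at 37C/5% CO2, then exposed to compounds in DMSO for 16 h. After LiveBLAzer B/G FRET substrate addition and 2 h at room temperature, beta-lactamase reporter fluorescence was read.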

Test [8] has the same target. The experiment in a line: qHTS assay to identify small molecule antagonists of the vitamin D receptor (VDR) signaling pathway (AID 743223; active = well fitted inhibition curve with a large enough effect in the signal ratio in the repeat runs, not every such curve was filed as active; the % refers to the signal ratio; also: potency is read from the fitted curve at half-maximal effect). In outline: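 Agonist 1alpha,25-dihydroxyvitamin D3 (3 nM in well) was added with each compound to VDR-bla cells preincubated 4 h. Cells stood 16 h at 37C, then FRET substrate 2 h at room temperature; fluorescence intensity recorded.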

In test [9] the target is Peroxisome proliferator-activated receptor delta (Homo sapiens) (UniProt Q03181). Briefly: qHTS assay to identify small molecule agonists of the peroxisome proliferator-activated receptor delta (PPARd) signaling pathway (AID 743212; calls by dose curve). In outline: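 HEK293H PPARd-bla cells; 5 h preincubation 37 C/5% CO2; compound (DMSO) 37 C; LiveBLAzer B/G FRET substrate 2 h RT; fluorescence intensity.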
Peroxisome proliferator-activated receptor delta (Homo sapiens), sequence (Q03181 whole entry, looked up): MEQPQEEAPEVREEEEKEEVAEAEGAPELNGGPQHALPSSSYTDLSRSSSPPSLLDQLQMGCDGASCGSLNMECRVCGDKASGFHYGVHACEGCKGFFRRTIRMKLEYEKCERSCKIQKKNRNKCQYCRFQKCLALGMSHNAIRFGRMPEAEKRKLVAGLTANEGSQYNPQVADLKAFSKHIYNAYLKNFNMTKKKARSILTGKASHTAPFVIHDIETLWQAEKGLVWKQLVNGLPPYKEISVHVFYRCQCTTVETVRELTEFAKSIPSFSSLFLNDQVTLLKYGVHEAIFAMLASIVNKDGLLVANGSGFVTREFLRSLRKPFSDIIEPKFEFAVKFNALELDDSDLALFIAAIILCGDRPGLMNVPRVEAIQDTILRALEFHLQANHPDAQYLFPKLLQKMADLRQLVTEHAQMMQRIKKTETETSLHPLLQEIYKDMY

The structures appear in SMILES notation. Where “and” joins values, the source holds several entries; their conditions need not be identical. Equal values may be shown once. Results filed as inconclusive are left out. Some structures have more than one record in an assay (separate samples or runs), and their calls can disagree. Calls of active or inactive are those of the source. Unless noted, calls follow the shape of the dose curve; as a rule, active = well fitted curve in the direction sought with a large enough effect in the repeat runs; inconclusive = weak or mixed curves; inactive = no such curve, though single readings can be large; an effect the other way counts as inactive or inconclusive.

Vitamin D3 receptor (Homo sapiens), sequence (P11473 whole entry, looked up): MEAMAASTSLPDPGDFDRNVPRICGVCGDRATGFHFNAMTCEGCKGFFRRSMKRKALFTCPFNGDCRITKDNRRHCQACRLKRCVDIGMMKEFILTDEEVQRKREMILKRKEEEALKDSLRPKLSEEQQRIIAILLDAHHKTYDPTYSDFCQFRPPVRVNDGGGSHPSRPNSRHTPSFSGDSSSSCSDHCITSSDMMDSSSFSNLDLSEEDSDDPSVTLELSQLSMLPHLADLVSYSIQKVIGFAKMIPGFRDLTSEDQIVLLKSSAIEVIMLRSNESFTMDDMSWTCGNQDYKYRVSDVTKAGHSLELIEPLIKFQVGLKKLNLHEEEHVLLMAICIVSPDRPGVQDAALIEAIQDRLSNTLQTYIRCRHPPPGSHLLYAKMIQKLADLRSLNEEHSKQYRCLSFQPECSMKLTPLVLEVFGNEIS
Bile acid receptor (Homo sapiens), sequence (Q96RI1 whole entry, looked up): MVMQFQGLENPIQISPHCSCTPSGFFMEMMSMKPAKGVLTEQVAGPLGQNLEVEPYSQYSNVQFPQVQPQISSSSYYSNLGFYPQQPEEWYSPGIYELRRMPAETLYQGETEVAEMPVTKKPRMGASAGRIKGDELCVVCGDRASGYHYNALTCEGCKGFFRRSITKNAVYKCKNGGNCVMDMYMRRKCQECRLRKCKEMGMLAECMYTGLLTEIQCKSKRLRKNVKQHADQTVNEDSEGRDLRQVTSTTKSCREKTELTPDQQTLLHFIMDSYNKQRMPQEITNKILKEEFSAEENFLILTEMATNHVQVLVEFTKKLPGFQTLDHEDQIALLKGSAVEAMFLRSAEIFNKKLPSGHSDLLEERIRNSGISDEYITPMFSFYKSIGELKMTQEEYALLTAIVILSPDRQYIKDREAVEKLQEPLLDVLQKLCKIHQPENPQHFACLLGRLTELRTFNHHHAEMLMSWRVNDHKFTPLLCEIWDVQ

Take `Cl`: the Potency entry in test [1], in [2] and in [3] was “inactive” in each case.

As to `[Cl-].[Cl-].[Cl-].[Fe+3]`, the Potency result in test [1], in [2] and in test [3] was “inactive” in each case.

On to `Clc1ccc(C(Cl)(Cl)Cl)cc1`, for which the Potency result in test [1], in test [2], in test [4], in [3], in test [5] and in test [6] was “inactive” each time.

`O=C(O)CF`: the Potency result in [1], in test [2] and in test [3] was “inactive” each time. The compound was classed as inactive in test [7].

For the compound `CCC(=O)Nc1ccc(Cl)c(Cl)c1`, the Potency entry in test [1], in [2], in test [3] and in test [6] was “inactive” each time. Also, in [7], the result was inactive.

As to `O=S(=O)(O)C(F)(F)C(F)(F)C(F)(F)C(F)(F)C(F)(F)C(F)(F)C(F)(F)C(F)(F)F`, the Potency result in test [1] and in test [8] was “inactive” each time. Moreover, the Potency in [2] was 26.2 µM (active) and 43.6 µM (active); in test [3] it was 52.3 µM (active) and 49 µM (active) and 33.6 µM (active). Moreover, the compound was called inactive in test [7].

Take `CC(C)=CC1C(C(=O)OCN2C(=O)C3=C(CCCC3)C2=O)C1(C)C` (centres undefined): the Potency entry in [1], in test [2], in [3] and in test [8] was “inactive” each time. In test [7], the call was inactive.

Consider `NN=C(N)N`, for which the Potency result in test [1], in test [2], in test [3] and in [6] was “inactive” each time.

For the compound `CS(=O)(=O)NC(=O)c1cc(Oc2ccc(C(F)(F)F)cc2Cl)ccc1[N+](=O)[O-]`, the Potency entry in test [1], in [2], in [4], in [3] and in test [5] was “inactive” each time. Further, in test [7], the call was inactive.

For `O=[N+]([O-])/N=C1\NCCN1Cc1ccc(Cl)nc1`, the Potency result in test [1], in test [2], in test [4], in test [3], in [5] and in test [6] was “inactive” in each case. In test [7], the call was inactive.

As for `CC(C)(c1ccccc1)c1ccc(O)c(C(C)(C)c2ccccc2)c1`, the Potency was 21.7 µM (active) and 19.5 µM (active) in test [1]; 34.3 µM (active) and 43.6 µM (active) in test [2]; 54.9 µM (active) in test [3].

For `S=c1[nH]c2ccccc2[nH]1`, the Potency result in test [1], in [2], in test [3] and in test [6] was “inactive” each time.

`CCOP(=S)(OCC)SCn1c(=O)oc2cc(Cl)ccc21`: the Potency result in [1], in test [2], in [4], in test [5] and in test [8] was “inactive” throughout. For the same compound, the compound was classed as inactive in [7].

Consider `C[N+](C)(C)C`, for which the Potency result in [1], in test [2], in test [3] and in test [6] was “inactive” each time. In test [7], the result was inactive.

Consider `CCC1(c2ccc(N)cc2)CCC(=O)NC1=O` (centres undefined), for which the Potency entry in test [1], in test [2], in test [4], in [3], in test [5] and in [6] was “inactive” each time. Further, the call in [7] was inactive.

For the compound `CCC[CH2][Sn]([Cl])([CH2]CCC)[CH2]CCC`, the Potency in test [1] is 551 nM (active) and 1.23 µM (active); in test [2], 778 nM (active) and 1.95 µM (active); in test [3], 873 nM (active) and 1.23 µM (active).

Consider `N#Cc1c(Cl)c(Cl)c(Cl)c(C#N)c1Cl`, for which the Potency in test [1] is 6.79 µM (active) and 6.92 µM (active); in test [2] it was 15.2 µM (active) and 5.49 µM (active); in test [3], 21.5 µM (active) and 15.5 µM (active); in test [6], 24.1 µM (active) and 21.9 µM (active). Besides, the compound was classed as inactive in test [7].

Turning to `CSc1nc(NC(C)C)nc(NC(C)C)n1`, the Potency result in test [1], in test [2], in test [3] and in test [6] was “inactive” throughout. The result in test [7] was inactive.

Consider `CC(C)(O)C#N`, for which the Potency result in [1], in test [2], in [4], in [3], in test [5] and in test [8] was “inactive” in each case. In [7], the result was inactive.

`NC(=O)CN1CCCC1=O`: the Potency result in test [1], in test [2] and in test [3] was “inactive” each time. The compound was called inactive in test [7].

In the case of `CC(C)(O)C(=O)Nc1ccc([N+](=O)[O-])c(C(F)(F)F)c1`, the Potency result in test [1], in test [2], in [3] and in test [6] was “inactive” in each case. Besides, in [7], the result was inactive.

On to `CN(C)c1ccccc1`, for which the Potency entry in [1], in test [2], in [4], in test [3], in [5] and in [6] was “inactive” each time. Besides, the outcome in test [7] was inactive.

For the compound `CC1(C)Cc2cccc(O)c2O1`, the Potency result in [1], in [2], in test [3] and in test [8] was “inactive” each time. The call in test [7] was inactive.

Take `CCC[CH2][Sn]([Cl])([Cl])[CH2]CCC`: the Potency in test [1] is 198 nM (active) and 61.6 nM (active); in [2], 556 nM (active) and 155 nM (active); in test [3], 140 nM (active) and 24.5 nM (active); in [6], 222 nM (active) and 123 nM (active).

Regarding `C=CC(Cl)CCl` (centres undefined), the Potency entry in [1], in test [2], in test [4], in test [3], in test [5] and in test [6] was “inactive” each time. Moreover, the Potency result in test [8] was “inactive”. Further, in test [7], the call was inactive.

As for `CC(C)COC(=O)c1ccccc1C(=O)OCC(C)C`, the Potency result in test [1], in test [2], in test [4], in test [3], in test [5] and in test [6] was “inactive” in each case.

Turning to `CC(C)Nc1ccc(Nc2ccccc2)cc1`, the Potency result in test [9], in test [3], in test [5] and in test [6] was “inactive” in each case. For the same compound, in test [2], the Potency is 43.6 µM (active).

As to `O=[N+]([O-])c1ccc(Cl)c([N+](=O)[O-])c1`, the Potency is 19.8 µM (active) and 19.5 µM (active) in [1]; 24.9 µM (active) and 19.5 µM (active) in test [2]; 54.9 µM (active) in test [3]; 22.2 µM (active) and 21.9 µM (active) in test [8].

On to `CCOP(=O)(O)OCC` (tested in a mixture with another compound), for which the Potency entry in [1] was “inactive and 21.7 µM (active)”; in test [2], “inactive and 19.3 µM (active)”; in [3], “inactive and 43.3 µM (active)”; in test [6] it was “inactive and 48.6 µM (active)”.

For the compound `COP(=S)(OC)Oc1ccc(S(=O)(=O)N(C)C)cc1`, the Potency entry in [1], in [2], in test [3], in [6] and in [8] was “inactive” throughout. Moreover, the result in test [7] was inactive.

With `COc1ccc(CO)cc1`, the Potency result in test [1], in test [2], in test [4], in [3], in test [5] and in test [8] was “inactive” throughout. The result in test [7] was inactive.

Take `CCCCCCCC[N+](C)(CCCCCCCC)CCCCCCCC`: the Potency was 4.36 µM (active) and 2.46 µM (active) and 5.49 µM (active) in [1]; 3.88 µM (active) and 2.46 µM (active) and 5.49 µM (active) in [2]; 7.75 µM (active) and 2.19 µM (active) and 7.76 µM (active) in [3].

Regarding `COc1ccc(C=O)cc1OC`, the Potency result in test [1], in [2], in test [3] and in test [6] was “inactive” throughout.

In the case of `Cc1ccc(N=CN(C)C=Nc2ccc(C)cc2C)c(C)c1`, the Potency in test [1] is 49.2 µM (active) and 48.9 µM (active) and inactive; in test [2], 24.5 µM (active). The Potency result in [3] and in test [6] was “inactive” each time. In addition, in [7], the call was inactive.

For `CCC/C=N/O`, the Potency entry in test [1], in test [2], in test [4], in test [3] and in test [5] was “inactive” in each case. Moreover, the result in test [7] was inactive.

On to `COc1ccc(O)c(C(C)(C)C)c1`, for which the Potency result in test [1], in [2], in test [4], in test [3], in test [5] and in [6] was “inactive” in each case. Besides, in [8], the Potency result is “inactive”. Besides, the outcome in test [7] was inactive.
